# Measurements as given in PubChem BioAssay (EPA / NIEHS).
# Active and inactive are the calls of the source. How the source made its calls: active means hit-call score of the fitted dose curve at least 0.9, where 1 is the maximum; inactive means score below 0.9.
# Read-out: Collagen III, COL3A1 (gene 1281)
# Assay: BSK_MyoF_CollagenIII: BioMAP Diversity Plus: MyoF Assay for Collagen III Biomarker Activity (AID 2284239)
# Details: primary human lung fibroblasts
# In short: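 Compounds are added to primary human lung fibroblasts and left for 24 hours. Collagen III is then quantified by ELISA. Analysis takes DMSO as baseline and fits increases in signal.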
Compound,outcome,AC50
C=C(C)[C@H]1CC=C(C)C(=O)C1,inactive,–
COc1ccc(CCN2CCC(Nc3nc4ccccc4n3Cc3ccc(F)cc3)CC2)cc1,–,6.52 µM (active)
COc1ccc(OC)c(N=Nc2c(O)ccc3ccccc23)c1,–,10.4 µM (active)
c1ccc2cc(Nc3ccc(Nc4ccc5ccccc5c4)cc3)ccc2c1,–,4.82 µM (active)
CN(C)C(=O)Nc1ccc(Oc2ccc(Cl)cc2)cc1,inactive,–
C=C(C)C(=O)OCCOCCOCCOCCOC(=O)C(=C)C,inactive,–
O=C1c2ccccc2C(=O)c2c(O)ccc(O)c21,inactive,–
CCCCOC(=O)CCCCCCCC(=O)OCCCC,inactive,–
c1ccc(CCc2ccccc2)cc1,–,26.9 µM (active)
c1ccc(Oc2ccccc2)cc1,inactive,–
Clc1cc(Cl)c(-c2c(Cl)c(Cl)cc(Cl)c2Cl)cc1Cl,–,12.4 µM (active)
COc1cc(Cl)c(OC)cc1N,inactive,–
CCCCCCCCCCCCCCCC(=O)OC/C=C(C)/C=C/C=C(C)/C=C/C1=C(C)CCCC1(C)C,inactive,–
CC(=O)c1c(C)c([N+](=O)[O-])c(C(C)(C)C)c([N+](=O)[O-])c1C,inactive,–
C=C(C)C(=O)OCCOCCOCCOC(=O)C(=C)C,inactive,–
CCCCN(CCCC)C(=O)N(CCCC)CCCC,–,8.12 µM (active)
C=C(C)C(=O)OCC(CC)(COC(=O)C(=C)C)COC(=O)C(=C)C,–,29.3 µM (active)

# System: not listed separately
# Assay: CCTE_Mundy_HCI_hNP1_Casp3_7: CCTE's Caspase-Glo 3/7 Assay in human neuroprogenitor cells for Apoptosis, Mundy Lab (AID 2284240)
# Details: not given
# In short: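 Luminescent caspase-3/7 readout, 26.5 h post-dose, in human neural progenitor cells from WA09 embryonic stem cells. Cells grew 40–44 h at 37 °C, 5% CO2 before chemical addition. Activity analysed as signal increase over DMSO baseline.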
row,Compound,outcome
1,COCCOCCOCCO,inactive
2,CN(C)CCOC(C)(c1ccccc1)c1ccccn1 (stereo not given),inactive
3,COCCc1ccc(OCC(O)CNC(C)C)cc1 (stereo not given),inactive
